PubChem BioAssay (Tox21)
“And” between values parts separate entries of the source, which are not always exact repeats. Equal entries are not always repeated. Records with an inconclusive call do not appear. Where a call stands in place of a potency, no number is given. Some compounds were tested as several samples or in several runs, with calls that do not always agree. The source made the active and inactive calls. Calls follow the shape of the dose curve; as a rule, active = well fitted curve in the direction sought with a large enough effect in the repeat runs; inconclusive = weak or mixed curves; inactive = no such curve, though single readings can be large; an effect the other way counts as inactive or inconclusive.

Columns and labels:
[1] = target: Cytochrome P450 2C19 (Homo sapiens) (UniProt P33261); assay: Cytochrome P450 Family 2 Subfamily C Member 19 (CYP2C19) small molecule antagonists: luciferase reporter qHTS assay (AID 1671197); conditions: P450-Glo CYP2C19 enzyme, luciferin luminescence, 1 h; series mostly up to 115 µM; also: nearly all actives have a fitted effect of over 65% in size
Method in brief: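 Relative luminescence units recorded 20 min after the detection reagent stopped a 1 h, 37C CYP2C19 reaction on proluciferin substrate, which was started by NADPH regeneration following 10 min room-temperature compound preincubation; ketoconazole positive control.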

[2] = target: Cytochrome P450 2C9 (Homo sapiens) (UniProt P11712); assay: Cytochrome P450 Family 2 Subfamily C Member 9 (CYP2C9) small molecule antagonists: luciferase reporter qHTS assay (AID 1671198); conditions: P450-Glo CYP2C9 enzyme assay, luciferin luminescence; series mostly up to 115 µM; also: nearly all actives have a fitted effect of over 50% in size
Method in brief: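 Enzyme-substrate mix preincubated with compound 10 min at room temperature; reaction started with NADPH regeneration solution, 1 h 37C. Luminescent luciferin product read after 20 min detection reagent.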

[3] = target: Cytochrome P450 1A2 (Homo sapiens) (UniProt P05177); assay: Cytochrome P450 Family 1 Subfamily A Member 2 (CYP1A2) small molecule antagonists: luciferase reporter qHTS assay (AID 1671199); conditions: P450-Glo CYP1A2 enzyme, luciferin luminescence, 1 h; series mostly up to 115 µM; also: nearly all actives have a fitted effect of over 50% in size
Method in brief: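 Compounds were incubated with CYP1A2 and a luminogenic proluciferin substrate for 10 min at room temperature before the reaction was started with NADPH regeneration solution. After 1 h, detection reagent was added and light output, proportional to CYP activity, was recorded.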

[4] = target: Voltage-gated inwardly rectifying potassium channel KCNH2 (Homo sapiens) (UniProt Q12809); assay: Human Ether-a-go-go-Related Gene (hERG) channel small molecule antagonists: fluorescence cell-based qHTS assay (AID 1671200); conditions: hERG-U2OS cells, FluxOR thallium flux fluorescence; series mostly up to 76.8 µM; also: nearly all actives have a fitted effect of over 50% in size
Method in brief: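 Channel function was assessed by thallium flux. Cells seeded the previous day and kept at 37 C took up FluxOR II dye over 1 h in the dark at room temperature, then sat another 10 min before stimulation.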

[5] = target: Cytochrome P450 3A4 (Homo sapiens) (UniProt P08684); assay: Cytochrome P450 Family 3 Subfamily A Member 4 (CYP3A4) small molecule antagonists: luciferase reporter qHTS assay (AID 1671201); conditions: P450-Glo CYP3A4 enzyme, luciferin luminescence, 1 h; series mostly up to 115 µM; also: nearly all actives have a fitted effect of over 50% in size
Method in brief: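 Compounds in DMSO were pin-transferred onto CYP3A4 enzyme-substrate mix and held 10 min at room temperature. NADPH regenerating solution started the reaction for 1 h; luciferin detection reagent stopped it, and luminescence was read after 20 min.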
Potency is read from the fitted curve at half-maximal effect.

Chain of Cytochrome P450 3A4 (Homo sapiens) (P08684 whole entry, looked up): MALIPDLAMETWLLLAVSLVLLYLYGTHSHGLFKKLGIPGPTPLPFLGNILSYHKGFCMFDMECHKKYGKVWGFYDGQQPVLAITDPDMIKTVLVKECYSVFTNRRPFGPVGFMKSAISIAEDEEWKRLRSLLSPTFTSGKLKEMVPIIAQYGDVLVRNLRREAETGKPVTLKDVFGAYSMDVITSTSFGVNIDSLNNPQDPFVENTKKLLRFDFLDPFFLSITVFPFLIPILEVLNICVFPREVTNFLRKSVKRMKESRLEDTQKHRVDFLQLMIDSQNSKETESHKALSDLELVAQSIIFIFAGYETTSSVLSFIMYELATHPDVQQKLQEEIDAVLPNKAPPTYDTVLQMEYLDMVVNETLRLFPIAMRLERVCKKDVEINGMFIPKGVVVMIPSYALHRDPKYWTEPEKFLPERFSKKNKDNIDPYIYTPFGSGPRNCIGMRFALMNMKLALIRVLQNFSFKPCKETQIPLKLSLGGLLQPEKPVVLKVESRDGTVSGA
Chain of Cytochrome P450 2C19 (Homo sapiens) (P33261 whole entry, looked up): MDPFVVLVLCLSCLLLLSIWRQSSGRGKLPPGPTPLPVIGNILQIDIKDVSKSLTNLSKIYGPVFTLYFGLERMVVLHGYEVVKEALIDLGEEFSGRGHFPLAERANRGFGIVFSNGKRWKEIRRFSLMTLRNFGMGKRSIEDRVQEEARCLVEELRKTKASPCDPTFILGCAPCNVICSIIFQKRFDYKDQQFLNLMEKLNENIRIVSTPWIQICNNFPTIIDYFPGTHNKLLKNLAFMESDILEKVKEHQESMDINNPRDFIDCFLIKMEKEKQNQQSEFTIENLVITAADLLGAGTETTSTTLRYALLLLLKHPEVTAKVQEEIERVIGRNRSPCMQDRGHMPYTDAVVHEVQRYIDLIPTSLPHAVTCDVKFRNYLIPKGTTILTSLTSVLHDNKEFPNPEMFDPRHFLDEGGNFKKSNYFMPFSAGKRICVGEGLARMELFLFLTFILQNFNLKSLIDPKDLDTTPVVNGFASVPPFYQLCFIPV
Chain of Cytochrome P450 2C9 (Homo sapiens) (P11712 whole entry, looked up): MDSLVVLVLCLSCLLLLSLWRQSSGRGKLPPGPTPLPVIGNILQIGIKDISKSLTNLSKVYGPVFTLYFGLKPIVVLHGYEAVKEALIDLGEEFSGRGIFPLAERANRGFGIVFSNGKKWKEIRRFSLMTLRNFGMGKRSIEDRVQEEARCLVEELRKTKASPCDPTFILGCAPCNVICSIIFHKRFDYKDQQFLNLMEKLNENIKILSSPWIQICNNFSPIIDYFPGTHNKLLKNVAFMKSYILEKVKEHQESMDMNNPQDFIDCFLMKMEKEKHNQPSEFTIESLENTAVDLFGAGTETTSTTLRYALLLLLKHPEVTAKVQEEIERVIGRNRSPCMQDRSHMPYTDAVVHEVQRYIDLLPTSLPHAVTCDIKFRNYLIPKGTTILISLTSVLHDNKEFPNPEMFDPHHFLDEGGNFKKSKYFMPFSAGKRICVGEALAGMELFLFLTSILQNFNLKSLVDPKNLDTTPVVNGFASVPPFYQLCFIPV
Chain of Voltage-gated inwardly rectifying potassium channel KCNH2 (Homo sapiens) (Q12809 whole entry, looked up): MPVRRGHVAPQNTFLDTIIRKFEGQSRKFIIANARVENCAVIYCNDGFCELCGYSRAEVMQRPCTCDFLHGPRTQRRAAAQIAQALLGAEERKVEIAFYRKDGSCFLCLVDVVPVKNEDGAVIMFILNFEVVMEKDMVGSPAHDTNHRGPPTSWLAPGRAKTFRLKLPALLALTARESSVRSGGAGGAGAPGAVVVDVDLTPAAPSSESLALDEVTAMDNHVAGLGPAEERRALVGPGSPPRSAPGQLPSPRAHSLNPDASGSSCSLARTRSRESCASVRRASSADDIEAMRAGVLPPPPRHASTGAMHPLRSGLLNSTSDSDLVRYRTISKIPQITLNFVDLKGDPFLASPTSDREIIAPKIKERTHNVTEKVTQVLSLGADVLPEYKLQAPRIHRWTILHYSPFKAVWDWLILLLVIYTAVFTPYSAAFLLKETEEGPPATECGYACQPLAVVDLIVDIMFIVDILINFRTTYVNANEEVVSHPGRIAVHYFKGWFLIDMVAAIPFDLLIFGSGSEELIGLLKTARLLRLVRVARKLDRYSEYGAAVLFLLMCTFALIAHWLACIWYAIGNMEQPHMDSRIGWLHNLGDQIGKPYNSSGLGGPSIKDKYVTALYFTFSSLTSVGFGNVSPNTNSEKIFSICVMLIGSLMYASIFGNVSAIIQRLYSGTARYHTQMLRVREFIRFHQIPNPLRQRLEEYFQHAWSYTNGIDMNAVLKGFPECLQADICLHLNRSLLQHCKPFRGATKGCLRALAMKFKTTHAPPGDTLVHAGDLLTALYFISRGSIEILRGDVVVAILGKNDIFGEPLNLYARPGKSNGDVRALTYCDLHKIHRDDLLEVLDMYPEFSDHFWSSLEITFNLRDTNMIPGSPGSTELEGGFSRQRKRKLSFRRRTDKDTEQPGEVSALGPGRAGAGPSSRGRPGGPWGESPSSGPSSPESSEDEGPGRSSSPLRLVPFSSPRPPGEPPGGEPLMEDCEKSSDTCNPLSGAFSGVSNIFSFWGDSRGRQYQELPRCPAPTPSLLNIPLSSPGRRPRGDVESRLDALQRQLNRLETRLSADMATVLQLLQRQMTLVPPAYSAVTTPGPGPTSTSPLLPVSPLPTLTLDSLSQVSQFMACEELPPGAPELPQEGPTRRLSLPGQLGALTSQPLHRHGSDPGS
Chain of Cytochrome P450 1A2 (Homo sapiens) (P05177 whole entry, looked up): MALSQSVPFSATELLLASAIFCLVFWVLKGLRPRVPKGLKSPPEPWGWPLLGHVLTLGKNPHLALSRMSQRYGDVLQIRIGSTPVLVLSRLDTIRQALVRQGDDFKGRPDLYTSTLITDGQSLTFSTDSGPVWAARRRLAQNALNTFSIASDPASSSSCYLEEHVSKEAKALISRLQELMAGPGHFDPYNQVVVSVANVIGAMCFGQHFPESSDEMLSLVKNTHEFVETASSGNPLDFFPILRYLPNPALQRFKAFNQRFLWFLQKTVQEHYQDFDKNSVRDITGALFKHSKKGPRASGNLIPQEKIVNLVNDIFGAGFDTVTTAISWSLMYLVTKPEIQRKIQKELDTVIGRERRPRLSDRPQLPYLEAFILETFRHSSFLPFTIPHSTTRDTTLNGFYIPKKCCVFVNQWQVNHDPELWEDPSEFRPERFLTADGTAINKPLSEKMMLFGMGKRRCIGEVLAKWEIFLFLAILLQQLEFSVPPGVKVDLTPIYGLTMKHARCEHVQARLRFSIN

Row | SMILES | Potency [1] | Potency [2] | Potency [3] | Potency [4] | Potency [5]
1 | COC(=O)C1CCC(C(=O)OC)CC1 (centres undefined) | inactive | inactive | inactive | inactive | inactive
2 | Oc1cccc(O)c1 | inactive | inactive | inactive | inactive | 
3 | CC(=O)Oc1ccccc1C(=O)O | 79.2 µM (active) and inactive | inactive | inactive and 24.5 µM (active) | inactive | inactive
4 | O=C1CCCCCN1 | 40 µM (active) and inactive | inactive | inactive | inactive | inactive
5 | O=[N+]([O-])c1ccc(O)cc1 | 33 µM (active) | inactive | 20.8 µM (active) and inactive | inactive | 5.86 µM (active) and inactive
6 | OC[C@@H](O)[C@@H](O)[C@H](O)[C@H](O)CO | inactive | inactive and 89.4 µM (active) | inactive | inactive | inactive
7 | O=C(O)Cc1cccc2ccccc12 | inactive | inactive | 33.5 µM (active) and 43.5 µM (active) | inactive | inactive
8 | C/C=C/c1ccc(O)c(OC)c1 | 7.96 µM (active) and 39.9 µM (active) and 8.71 µM (active) | 2.83 µM (active) and 20 µM (active) and 13.8 µM (active) | 20 µM (active) and 22.4 µM (active) and 11.5 µM (active) | inactive | 
9 | CCCCCCCCOc1ccc(C(=O)c2ccccc2)c(O)c1 | inactive and 35.6 µM (active) | 12.6 µM (active) | inactive | inactive | inactive
10 | NC(=O)N1c2ccccc2C=Cc2ccccc21 | 70.6 µM (active) and inactive | inactive | inactive | inactive | inactive
11 | COCC(C)N (centres undefined) | inactive | inactive | 44.8 µM (active) | inactive | inactive
12 | CC1(C)O[C@@H]2[C@@H](CO[C@@]3(COS(N)(=O)=O)OC(C)(C)O[C@@H]23)O1 | 4.9 µM (active) | inactive | inactive | inactive | inactive
13 | NC(=O)N/N=C/c1ccc([N+](=O)[O-])o1 | inactive and 39.9 µM (active) and 43.6 µM (active) | inactive | inactive and 41.5 µM (active) | inactive | inactive
14 | CCCCCCCCCCCCCCCCCC(=O)OCC(O)CO (centres undefined) | inactive | inactive | inactive | inactive | inactive
15 | C=C(C)OC(C)=O | inactive | inactive | inactive | inactive | inactive
16 | O=C1OC(c2ccc(O)cc2)(c2ccc(O)cc2)c2ccccc21 | 28.1 µM (active) and 17.8 µM (active) and 11 µM (active) | 19.9 µM (active) and 20 µM (active) and 12.3 µM (active) | 56 µM (active) and inactive | inactive and 38.9 µM (active) | 
17 | CC1=C(/C=C/C(C)=C/C=C/C(C)=C/C(=O)O)C(C)(C)CCC1 | 20 µM (active) and 35.5 µM (active) | 71.1 µM (active) and 39.9 µM (active) and 34.7 µM (active) | inactive |  | 35.6 µM (active) and 28.2 µM (active)
18 | Cc1c(N(C)C)c(=O)n(-c2ccccc2)n1C | 32.2 µM (active) and inactive | inactive | 25.6 µM (active) | inactive | inactive
19 | COc1ccc(O)cc1 | 34.3 µM (active) and inactive | inactive | inactive | inactive | inactive
20 | COc1cc(O)c(C(=O)c2ccccc2)cc1S(=O)(=O)O | 78.8 µM (active) and inactive | inactive | inactive | inactive | inactive
21 | C[C@]12CC[C@@H]3c4ccc(O)cc4C[C@@H](CCCCCCCCCS(=O)CCCC(F)(F)C(F)(F)F)[C@H]3[C@@H]1CC[C@@H]2O (some centres undefined) | 7.1 µM (active) and 10.5 µM (active) and 6.92 µM (active) | 2.83 µM (active) and 3.32 µM (active) and 2.75 µM (active) | inactive | inactive | 2 µM (active) and 1.86 µM (active) and 1.55 µM (active)
22 | CCCCOCCOCCOC(C)=O | inactive | inactive | inactive | inactive | inactive
23 | Cc1ccc(O)c(-n2nc3ccccc3n2)c1 | 7.05 µM (active) and 10 µM (active) | 8.87 µM (active) and 7.1 µM (active) and 8.71 µM (active) | 2.23 µM (active) and 1.42 µM (active) and 2.57 µM (active) | inactive | 22.3 µM (active) and 25.2 µM (active)
24 | CC(=O)OC/C=C(C)/C=C/C=C(C)/C=C/C1=C(C)CCCC1(C)C | 39 µM (active) and 35.6 µM (active) | 31 µM (active) and 31.7 µM (active) and 19.5 µM (active) | inactive | inactive | 
25 | O=c1c(-c2ccc(O)cc2)coc2cc(O)cc(O)c12 | 55.5 µM (active) and 89.4 µM (active) | 55.5 µM (active) and 71 µM (active) and inactive |  | inactive | 
26 | CC(O)COc1ccccc1 (centres undefined) | inactive | inactive | inactive | inactive | inactive
27 | O=C(OCc1ccccc1)c1ccccc1 | 31.8 µM (active) and 39.9 µM (active) and 17.4 µM (active) | 40 µM (active) and 63.3 µM (active) | 31.8 µM (active) and 35.6 µM (active) and 13.8 µM (active) | inactive | inactive

Row | SMILES | Potency [1] | Potency [2] | Potency [3] | Potency [4] | Potency [5]
28 | CN(C)C=O | inactive | inactive | inactive | inactive | inactive
29 | Cc1cccc2ccccc12 | inactive and 71 µM (active) | inactive | inactive | inactive | inactive
30 | O=c1cc[nH]c(=O)[nH]1 | inactive | inactive | inactive | inactive | inactive
31 | Nc1cccc(N)c1 | 56.3 µM (active) and 39.4 µM (active) | 70.9 µM (active) |  | inactive | 
32 | NC(=O)OCC(COC(N)=O)c1ccccc1 | inactive and 34.7 µM (active) | inactive |  | inactive | inactive
33 | c1ccc2[nH]c(-c3cscn3)nc2c1 | 35.8 µM (active) and 71 µM (active) and 34.7 µM (active) | inactive |  | inactive | 
34 | COC1=CC(=O)C[C@@H](C)[C@]12Oc1c(Cl)c(OC)cc(OC)c1C2=O | 70.4 µM (active) and inactive | 44.8 µM (active) and inactive |  | inactive | 
35 | CC(C)(C)CC(C)(C)c1ccc(O)c(-n2nc3ccccc3n2)c1 | 36.1 µM (active) and 20 µM (active) | 20.3 µM (active) and 10 µM (active) and 12.3 µM (active) |  | inactive | inactive
36 | Cc1cccc(Nc2cc(Cl)nc(SCC(=O)O)n2)c1C | inactive and 7.76 µM (active) | 31.7 µM (active) and 29.2 µM (active) and 17.4 µM (active) |  | inactive | inactive
37 | CCOCCO | inactive | inactive |  | inactive | inactive
38 | COc1cc(C=O)ccc1O | inactive | inactive |  | inactive | inactive
39 | CN/C(=C\[N+](=O)[O-])NCCSCc1ccc(CN(C)C)o1 | inactive | inactive |  | inactive | inactive
40 | NCCNc1cccc2ccccc12 | 31.7 µM (active) and 21.9 µM (active) and 12.3 µM (active) | 20 µM (active) and 31 µM (active) and 27.5 µM (active) |  | inactive | 31.7 µM (active) and inactive
41 | O=C(O)CN(CC(=O)O)CC(=O)O | 36.1 µM (active) and inactive | inactive |  | inactive | inactive
42 | CCN(CC)CCOC(=O)c1ccc(N)cc1 | inactive | inactive |  | inactive | inactive
43 | COc1ccc(C(=O)c2ccccc2)c(O)c1 | 5.55 µM (active) and 10 µM (active) and 4.9 µM (active) | 39.3 µM (active) and 35.6 µM (active) and 24.5 µM (active) |  | 38.3 µM (active) and inactive | inactive
44 | CCN1CCCC1=O | inactive | inactive |  | inactive | inactive
45 | COCCOCCOC | inactive | inactive |  | inactive | inactive
46 | N[C@@H](Cc1c[nH]c2ccc(O)cc12)C(=O)O | inactive | 27.5 µM (active) and 34.7 µM (active) |  | inactive | 
47 | COc1ccccc1O | inactive | inactive |  | inactive | inactive
48 | Cc1cnc(NC(=O)C2=C(O)c3ccccc3S(=O)(=O)N2C)s1 | inactive | 7.98 µM (active) and 11.2 µM (active) and 12.3 µM (active) |  | inactive | 
49 | COC(=O)c1ccc(C=O)cc1 | 71 µM (active) and inactive | inactive |  | inactive | inactive
50 | CCCCOC(=O)CCCCCCCCC(=O)OCCCC | inactive | 28.3 µM (active) |  | inactive | inactive
51 | O=C(O)CCCCC1CCSS1 (centres undefined) | 49.6 µM (active) and inactive | inactive |  | inactive | inactive
52 | COC(=O)c1ccc(O)cc1 | inactive | inactive |  | inactive | inactive
53 | COc1cc2c(c(OC)c1OC)-c1ccc(OC)c(=O)cc1[C@@H](NC(C)=O)CC2 | inactive | inactive |  | inactive | 
